Most compounds without a hit are left out; they make up all but 0.92% or so of the library.
FEN1 inh-1: inhibitors of human flap endonuclease 1; P39748; Potency, µM (highest dose often 114 µM), inactives show top-dose activity change, negative = inhibition, hits mostly inhibitors; Recombinant FEN1 flap cleavage, fluorescence, 15 min; 390,000 tested, 0.35% active; also: % is scaled to controls: 0 for no effect and ±100 for the full control effect; nearly all actives have a fitted effect of over 65% in size
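Enzyme 10 nM, 15 min RT preincubation with compound; start with substrate 50 nM final; reads at 0 and 15 min; qHTS titration, four-parameter Hill fit.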
APEX1 inh: blocks human APE1 abasic DNA cleavage | Potency, µM (doses to about 65.8 µM), for the others: top-dose activity change, negative = inhibition, usual class: inhibitors | 350,000 tested, 0.35% active | recombinant APE1, TAMRA/BHQ-2 abasic DNA cleavage fluorescence | P27695;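 also: plate controls were vehicle for no effect and reference inhibitor for full effect; nearly all actives have a fitted effect of over 55% in size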
Target sequence (P27695 whole entry, looked up): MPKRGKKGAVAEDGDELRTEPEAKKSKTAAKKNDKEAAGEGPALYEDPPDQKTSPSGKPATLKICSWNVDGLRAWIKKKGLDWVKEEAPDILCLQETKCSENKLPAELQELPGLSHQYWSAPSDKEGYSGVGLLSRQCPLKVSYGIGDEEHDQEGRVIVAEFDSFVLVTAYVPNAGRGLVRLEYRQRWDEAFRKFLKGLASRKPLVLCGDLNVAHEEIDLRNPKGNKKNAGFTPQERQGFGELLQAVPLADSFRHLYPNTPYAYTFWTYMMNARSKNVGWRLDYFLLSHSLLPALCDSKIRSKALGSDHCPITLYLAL
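Enzyme (0.75 nM final) and test compound are incubated 15 min at room temperature before adding 50 nM quenched THF abasic-site duplex. Cleavage dequenches TAMRA, followed at 525/598 nm over three reads one minute apart.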
BLM inh-1: Bloom syndrome helicase (human) inhibition. P54132. recombinant BLM DNA unwinding, fluorescence dequenching. 350,000 tested, 0.2% active. Potency, µM (top dose mostly 56.1 µM), for inactives: top-dose activity change, negative = inhibition, hits mostly inhibitors;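 also: plate controls were vehicle for no effect and no enzyme for full effect; nearly all actives have a fitted effect of over 35% in size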
RECQ1 inh-1: inhibitors of human RECQ1 DNA helicase; 240,000 tested, 0.54% active; RECQ1 DNA unwinding, red fluorescence kinetic read; AID 2549; Potency, µM (titrated, usually from 57.3 µM), for the others: at the highest dose activity, negative = inhibition, hits mostly inhibitors; P46063;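 also: plate controls were vehicle for no effect and no enzyme for full effect; nearly all actives have a fitted effect of over 30% in size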
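50 nM RECQ1T1 preincubated 15 min with compound in Tris pH 8.0 buffer with MgCl2, DTT, Tween-20 and 2.5 ug/ml poly(dI-dC); started with 200 nM TAMRA/BHQ-2 forked duplex and 2 mM ATP. Unwinding read as fluorescence (525/598 nm), two reads 2 h apart.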
TDP1 inh: TDP1 (human) enzyme inhibition | Q9NUW8 | recombinant TDP1, AlphaScreen DNA substrate cleavage | Potency, µM (doses to about 130 µM), for inactives: top-dose activity change, negative = inhibition, hits mostly inhibitors | 350,000 tested, 0.28% active | AID 485290; also: % is scaled to controls: 0 for no effect and ±100 for the full control effect; nearly all actives have a fitted effect of over 40% in size
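Here, a 5' biotin and 3' phosphotyrosine-FITC DNA oligonucleotide reports Tdp1 activity: intact substrate bridges AlphaScreen beads, while cleavage leaves a 3' phosphate and drops signal. All incubations at room temperature.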
BLM inh-2: BLM (human) helicase inhibition, confirmation. shares compounds with BLM inh-1. Potency, µM, for inactives: max response, negative = inhibition, hits mostly inhibitors. BLM DNA unwinding, fluorescence quenching, biochemical. 220 tested, 40% active;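 also: strand separation dequenches TAMRA so unwinding raises red fluorescence; series mostly up to about 69 µM; % is scaled to controls: 0 for no effect and ±100 for the full control effect; nearly all actives have a fitted effect of over 45% in size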
RECQ1 inh conf: confirmation of human RECQ1 helicase inhibitors | Potency, µM (doses to about 229 µM), for inactives: at the highest dose activity change, negative = inhibition, actives largely listed as inhibitors | 610 tested, 28% active | RECQ1 helicase DNA unwinding, fluorescence | shares compounds with RECQ1 inh-1; also: % is scaled to controls: 0 for no effect and ±100 for the full control effect; nearly all actives have a fitted effect of over 45% in size
RECQ1 ADP FP: displaces ADP in a fluorescence polarization counter-screen for RECQ1 hits. shares compounds with RECQ1 inh-1. ADP fluorescence polarization displacement counterscreen. AID 2711. 530 tested, 27% active. Potency, µM (series often up to 228 µM), for the others: at the top dose activity change, negative = inhibition, most hits filed as inhibitors; also: % is scaled to controls: 0 for no effect and ±100 for the full control effect; nearly all actives have a fitted effect of over 45% in size
RECQ1 inh-2: RECQ1 helicase inhibition confirmed, round 2 | recombinant RECQ1 DNA unwinding, red fluorescence | 1,100 tested, 15% active | shares compounds with RECQ1 inh-1 | AID 504841 | Potency, µM (series often up to 119 µM), for the others: at the highest dose activity, negative = inhibition, usual class: inhibitors; also: % is scaled to controls: 0 for no effect and ±100 for the full control effect; nearly all actives have a fitted effect of over 50% in size
FEN1 inh-2: FEN1 inhibition, cherry-pick retest. shares compounds with FEN1 inh-1. FEN1 flap cleavage, TAMRA/BHQ2 fluorogenic DNA substrate. 880 tested, 79% active. Potency, µM, most hits filed as inhibitors; also: nearly all actives have a fitted effect of over 60% in size
Active calls of the source: *; ? = inconclusive; . = no result shown; [ ] = remark or other dose. Calls follow the shape of the dose curve; as a rule, active = well fitted curve in the direction sought with a large enough effect; inconclusive = small, poorly fitted or top-dose-only effect, or another doubt; inactive = no such curve, though single readings can be large; an effect the other way counts as inactive or inconclusive. Potency is read from the fitted curve at half-maximal effect.

SMILES	FEN1 inh-1	APEX1 inh	BLM inh-1	RECQ1 inh-1	TDP1 inh	BLM inh-2	RECQ1 inh-2	others
S=C(Nc1ccc2nsnc2c1)N1CCCC1	6.9%	?	7.94µM*	?	1.2%	?	11.8%
Cc1cc(C)n2c(SC/C(O)=C(\C#N)c3nc4ccccc4[nH]3)nnc2n1	?	?	-27.4%	?	?	.	?
CC1CCN(CCCn2c(=S)[nH]c3c(sc4ccc([N+](=O)[O-])cc43)c2=O)CC1	-2.6%	16.9%	-1.4%	?	0.0%	.	?
Fc1cc(F)c2nc(Nc3nc4cc5c(cc4s3)OCO5)sc2c1	?	9.0%	10µM*	?	?	?	.	FEN1 inh-2=42.6*
O=C(O)CCCNc1cc(N2CCN(C3CCCCC3)CC2)c2noc3c2c1C(=O)c1ccccc1-3	?	.	-22.0%	.	-5.9%	.	.	FEN1 inh-2=?
COC(=O)c1ccc(COc2ccc(/C=C(\C#N)c3nc4ccccc4[nH]3)cc2OC)o1	-11.0%	-6.3%	14.1µM*	?	.	?	79.4µM*
O=C(CSc1ccccc1F)NC(=O)NCc1ccco1	-1.0%	?	15.8µM*	25.1µM*	-5.1%	?	1.3%
COc1cc(NC(=O)c2ccccc2)c(OC)cc1NC(=O)Cc1cccs1	-19.6%	15.8µM*	11.2µM*	12.6µM*	.	16.2µM*	?	RECQ1 inh conf=?;RECQ1 ADP FP=22.1%[91.9 µM]
Cc1ccc(-n2cccc2/C=C2\C(=N)N3N=C(c4ccco4)SC3=NC2=O)cc1	22.4µM*	10µM*	20µM*	?	56.2µM*	28.9µM*	?	FEN1 inh-2=42.6*
COc1ccc(C)cc1NC(=O)COC(=O)Cc1ccc(-c2ccccc2)cc1	-19.2%	0.9%	-12.4%	?	0.0%	.	-6.9%
O=C(COc1ccc([N+](=O)[O-])cc1)Nc1nnc(-c2cccnc2)s1	?	?	15.8µM*	?	-8.6%	?	?
Cc1ccc(/C=C2\SC(=S)N(CC3CCCO3)C2=O)o1 (configuration not stated)	-20.3%	-10.0%	-12.1%	?	11.2%	.	.
CNC(=O)COC(=O)c1cc(-c2ccco2)nc2ccccc12	50.1µM*	?	15.8µM*	22.4µM*	.	?	?	FEN1 inh-2=?
Cc1nc(C)c(C(=O)Nc2ncc([N+](=O)[O-])s2)o1	-35.0%	?	-18.9%	?	?	.	?
COc1cccc(NC(=O)CN2C(=O)NC3(CCCC3)C2=O)c1	0.8%	-2.8%	-1.3%	.	-4.1%	.	.
O=c1c2ccccc2c(/C=N/NS(=O)(=O)c2ccccc2)c(O)n1-c1ccccn1	-4.0%	-9.9%	-3.3%	-4.4%	2.7%	.	.	FEN1 inh-2=?
O=C(O)c1ccccc1/C=N/NC(=O)c1cc(-c2ccco2)nc2ccccc12	?	22.4µM*	14.1µM*	22.4µM*	.	?	.	RECQ1 inh conf=39.8µM*;RECQ1 ADP FP=39.8µM*
Nc1ccc(N2CCCCC2)c2nonc12	?	-2.7%	22.4µM*	?	3.0%	1.2%	-2.3%
O=C(CSc1nnc(-c2ccco2)n1Cc1ccccc1)c1ccc(F)cc1	-23.7%	0.8%	-12.7%	?	-13.5%	.	-16.7%
